High-throughput results: PubChem BioAssay, several laboratories
CSC inhib: blocks cancer stem cells. cancer stem cell-like cells viability, luminescence. inhibition, % at 7.5 µM. actives 1.1% (n = 300,000). AID 2717; in the data active = inhibition above about 75%; tested in HMLE shEcad cells
Gli-Sufu antag: blocks Gli-Sufu signaling in a luciferase reporter | actives 0.74% (n = 340,000) | inhibition, % at 5 µM | Sufu-KO-LIGHT fibroblasts, Gli luciferase reporter luminescence;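 active = inhibition above about 55%, limit read from the data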
MPTP inh: permeability transition pore inhibition; isolated mouse mitochondria, Ca2+ swelling absorbance, 30 min; inhibition, % at 10 µM; actives 1.4% (n = 360,000);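 active = inhibition of 50% or more, scaled per plate between neutral and stimulator controls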
NR3A LBD binder: modulates the human NR3A ligand-binding domain. Tm shift relative to glycine control, % at 25 µM. NR3A LBD differential scanning fluorimetry, Tm shift; 0% = protein alone, 100% = glycine-bound protein. actives 2.5% (n = 340,000);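 active = melting temperature shift of at least 10% of the positive control shift, at one fixed dose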
Mdm2 MdmX PPI: human Mdm2/MdmX binding inhibition; inhibition, % at 8 µM; O15151+Q00987; SaOS-2 split-luciferase Mdm2/MdmX complementation, luminescence; AID 485346; actives 3% (n = 330,000);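 active = inhibition of at least 50% at 8 µM in the primary screen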
Target sequence (O15151 whole entry, looked up): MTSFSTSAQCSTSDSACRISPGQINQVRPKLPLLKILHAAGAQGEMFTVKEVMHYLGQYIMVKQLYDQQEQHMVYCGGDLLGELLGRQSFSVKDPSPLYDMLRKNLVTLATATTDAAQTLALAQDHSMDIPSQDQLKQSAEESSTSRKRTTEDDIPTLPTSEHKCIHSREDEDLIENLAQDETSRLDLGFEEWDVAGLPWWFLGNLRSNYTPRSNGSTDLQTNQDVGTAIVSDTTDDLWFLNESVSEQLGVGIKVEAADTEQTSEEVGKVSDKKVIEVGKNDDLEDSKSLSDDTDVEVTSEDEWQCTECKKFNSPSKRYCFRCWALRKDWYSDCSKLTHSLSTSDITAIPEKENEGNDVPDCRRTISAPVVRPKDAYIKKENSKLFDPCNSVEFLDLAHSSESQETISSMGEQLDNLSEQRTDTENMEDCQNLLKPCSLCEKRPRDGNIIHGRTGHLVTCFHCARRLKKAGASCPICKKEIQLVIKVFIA
Target sequence (Q00987 whole entry, looked up): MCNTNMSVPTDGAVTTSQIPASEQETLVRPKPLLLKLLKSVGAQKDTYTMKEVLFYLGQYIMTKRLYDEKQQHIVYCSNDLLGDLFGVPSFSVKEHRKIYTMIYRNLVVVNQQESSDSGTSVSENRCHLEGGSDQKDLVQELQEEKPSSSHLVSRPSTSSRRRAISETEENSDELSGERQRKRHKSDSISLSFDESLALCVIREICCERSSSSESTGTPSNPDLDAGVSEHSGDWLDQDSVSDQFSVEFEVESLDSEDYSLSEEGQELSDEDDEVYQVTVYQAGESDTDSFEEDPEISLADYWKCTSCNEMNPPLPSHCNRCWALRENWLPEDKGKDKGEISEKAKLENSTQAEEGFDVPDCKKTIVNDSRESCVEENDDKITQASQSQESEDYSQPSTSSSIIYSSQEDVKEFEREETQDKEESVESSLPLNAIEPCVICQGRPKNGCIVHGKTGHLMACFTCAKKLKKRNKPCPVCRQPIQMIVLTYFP
Beta apoptosis: blocks beta cell apoptosis; protection from apoptosis, % (no concentration beside the values); AID 435005; INS-1E cytokine-induced death, ATP luminescence, 48 h; percent of positive-control rescue, neutral wells zero; actives 0.8% (n = 300,000);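 active = Every replicate reaches about 75%, or at least half do and their mean reaches it too, limit read from the data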;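 also: higher means more ATP so stronger rescue from cytokine killing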
Large screens that a line does not name were inactive. Compounds with a hit are over-represented: about 6.6% of the library has one in this group of screens.

CCOC(=O)c1ccc2[nH]c(-c3ccc(S(=O)(=O)F)cc3)cc(=O)c2c1	NR3A LBD binder 24
CCOC(=O)c1c(/N=C/c2c(O)n(-c3cccc(C)c3)c(=O)[nH]c2=O)sc2c1CCCC2	NR3A LBD binder 24
Cc1ccc(N/N=C/c2c(O)n(-c3ccccc3)c(=O)[nH]c2=O)cc1	CSC inhib 96 (no result: Gli-Sufu antag)
CCC1([N+](=O)[O-])COP(=O)(NCc2cccnc2)OC1 (stereo not drawn)	NR3A LBD binder 13 (no result: CSC inhib, Mdm2 MdmX PPI, Beta apoptosis)
Oc1ccc(C2=CCNCC2)cc1O	none
COc1ccc(CC2NCC(O)C2OC(C)=O)cc1 (stereo not drawn)	Gli-Sufu antag 86 (no result: CSC inhib, Mdm2 MdmX PPI, Beta apoptosis)
CSc1nc(Cl)c(Br)c(N2CC2)n1	none (no result: CSC inhib, Mdm2 MdmX PPI, Beta apoptosis)
C=C(CO)CC1CC(O)[C@]2(C)OC3CC4OC5C[C@]6(C)O[C@]7(C)CCC8OC9C[C@]%10(C)OC%11C(C)=CC(=O)OC%11CC%10OC9C[C@@H](C)C8OC7CC6O[C@]5(C)C/C=C\C4OC3CC2O1 (stereo partly drawn)	none
O=C1NC(=O)N(Cc2ccccc2)C(=O)/C1=C/C=C/c1ccco1	CSC inhib 90
CCCCn1c(O)c(C=NCc2ccc3c(c2)OCO3)c(=O)[nH]c1=O	NR3A LBD binder 11
Cn1c(O)c(/C=C2\C=c3ccccc3=NC2=O)c(=O)n(C)c1=O	none
COC(=O)C1=C(c2cc3ccccc3s2)C[C@@H]2CC[C@H]1N2C(=O)N1CCCC1	none
CC(=O)C1CCC2C3C(N4CC4)CC4=CC(=O)CCC4(C)C3CCC12C (stereo not drawn)	none (no result: CSC inhib, Mdm2 MdmX PPI, Beta apoptosis)
FC(F)(F)c1ccccc1CNCCc1c[nH]c2ccccc12	none
CCCCOc1nc2ccccc2c(=O)n1-c1ccccc1	NR3A LBD binder 13
CCCCCCC[n+]1ccc(-c2cc[n+](CCCCCCC)cc2)cc1	Beta apoptosis 102
Cc1cc(C)c2c(ccc3cccc[n+]32)c1	Beta apoptosis 82
N#CC1c2ccccc2-n2nncc2CN1S(=O)(=O)c1cc(Cl)cc(Cl)c1 (stereo not drawn)	none (no result: CSC inhib, Mdm2 MdmX PPI, Beta apoptosis)
O=c1c2ccccc2nc(-c2cccs2)n1-c1ccccc1	none
CN(CC=CCN(C)P(=S)(N1CC1)N1CC1)P(=S)(N1CC1)N1CC1	none (no result: CSC inhib, Mdm2 MdmX PPI, Beta apoptosis)
N[C@@H](Cc1c[nH]c2ccccc12)c1nnc(SCc2ccc(F)cc2)o1	NR3A LBD binder 13 (no result: CSC inhib, Mdm2 MdmX PPI, Beta apoptosis)
COc1ccc(CN2C(=O)NC(=O)/C(=C\c3ccco3)C2=O)cc1	none
O=C1c2ccccc2-n2nnc(-c3ccccc3)c2C2c3ccccc3CCN12 (stereo not drawn)	none (no result: CSC inhib, Gli-Sufu antag, NR3A LBD binder, Mdm2 MdmX PPI, Beta apoptosis)
Cn1c(O)c(/C=C2\N=c3ccccc3=C2CCNC(=S)NC2CC2)c(=O)n(C)c1=O	NR3A LBD binder 17 (no result: CSC inhib, Beta apoptosis)
O=CNc1ccc(OP(=O)(Oc2ccccc2)Oc2ccccc2)cc1	none
Nc1cc(Cl)cc(C(=O)O)c1Cl	none
CSc1ccc(C(=O)C2CCCN(CCCn3cccn3)C2)cc1 (stereo not drawn)	none
O=C1NC(=O)N(c2ccccc2F)C(=O)/C1=C/c1ccc(Sc2nc3ccccc3[nH]2)o1	NR3A LBD binder 102 (no result: Mdm2 MdmX PPI)
O=C(c1ccc(F)cc1)N1CCC2(CC1)OCCO2	none
CC(C)(C)NC(=S)/N=C(\N)N[N+](=O)[O-]	none
CN1CCN2c3ccccc3CC3(C(=O)N(C)C(=O)N(C)C3=O)C2C1 (stereo not drawn)	none
Cc1nn(Cc2ccc(Cl)cc2Cl)c(Cl)c1C(=O)O	none
COc1cccc(NP(=O)(Oc2ccc(Cl)cc2)Oc2ccc(Cl)cc2)c1	CSC inhib 77
Cc1nn(Cc2c(Cl)cccc2Cl)c(Cl)c1C(=O)O	none
Nc1ccncc1Cl	none
COC1CC(OC2CCC3(C)C(CCC4C3CCC3(C)C(C5=CC(=O)OC5)C(OC(C)=O)CC43O)C2)OC(C)C1OC1OC(COC2OC(CO)C(O)C(O)C2O)C(O)C(O)C1O (stereo not drawn)	CSC inhib 79 (no result: Gli-Sufu antag, MPTP inh, NR3A LBD binder, Mdm2 MdmX PPI, Beta apoptosis)
CCn1c(P(C)(=O)O)nc2ccccc21	none
COc1cccc(N2CCN(Cc3cccc(Cl)c3)CC2)c1	NR3A LBD binder 13 (no result: Beta apoptosis)
CC1CCCN(c2ccc(C(=O)N3CCC4(CC3)OCCO4)cc2[N+](=O)[O-])C1 (stereo not drawn)	CSC inhib 116
